Measured values: PubChem BioAssay AID743103 (Vanderbilt Specialized Chemistry Center, 2013)
Active and inactive are the calls of the source. The rule behind the calls is not given here.

target: Muscarinic acetylcholine receptor M3 (Homo sapiens) (UniProt P20309); assay: human M3 receptor modulation in M5 NAM selectivity check, counter-screen for M5 NAM project, cell-based, CHO-K1 hM3, Fluo-4 calcium flux, ACh EC20 (AID 743103); details: series mostly up to 30 µM

SMILES | outcome
O=C(c1ccc(F)c(F)c1)N1CCN2C(=O)c3ccccc3C12c1ccccc1 (stereo not given) | inactive
O=C(c1ccc(F)cc1)N1CCN2C(=O)c3ccccc3C12c1ccccc1 (stereo not given) | inactive
O=C(c1ccc(F)c(F)c1)N1CCN2C(=O)c3ccccc3C12c1ccc(Cl)cc1 (stereo not given) | inactive
O=C(c1cc(F)cc(F)c1)N1CCN2C(=O)c3ccccc3C12c1ccc(Cl)cc1 (stereo not given) | inactive
O=C(c1ccc(F)c(F)c1)N1CCN2C(=O)c3ccccc3[C@@]12c1ccc(Cl)cc1 | inactive
